Test [1] is described as follows: qHTS assay for measurement of the activity of small molecule inhibitors on Zika virus induced Caspase-3 activity in human iPSC derived neural progenitor cells (hNPCs) (AID 1224857). Also: nearly all actives have a fitted effect of over 65% in size. As to conditions: hNPCs ZIKV-induced caspase-3/7, Caspase-Glo luminescence, 6 h; series mostly up to 45.7 µM. An outline of the steps: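 Quantitative HTS format: human iPSC neural progenitors, 1 h compound pretreatment, ZIKV 2 FFU/cell for 6 h at 37 C. Percent inhibition derived from luminescent caspase-3/7 signal between uninfected and infected controls.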
(In general: qHTS replaces the single test concentration by a dilution series.)

Test [2] can be described thus: qHTS assay for measurement of the activity of small molecule inhibitors on Zika virus induced Caspase-3 activity in human astrocytoma cells (AID 1224859). To be noted: SNB-19 ZIKV-induced caspase-3/7, luminescence, 6 h; series mostly up to 45.7 µM. The method, boiled down:
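Readout is luminescence from Caspase-Glo 3/7 added after a 6 h ZIKV infection (2 FFU/cell) of compound-pretreated (1 h) SNB-19 cells; data expressed as % inhibition versus uninfected and infected wells.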

Test [3] in a line: qHTS assay to identify small molecule inhibitors of chordoma cells - UCH-1 (AID 1259355). Also: nearly all actives have a fitted effect of over 55% in size. Also: potency is read from the fitted curve at half-maximal effect. As to conditions: UCH-1 chordoma viability, CellTiter-Glo, 48 h, combination, with auranofin plus four topoisomerase inhibitors; series mostly up to 46.1 µM. An outline of the steps:
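Seed 800 cells per well; incubate overnight at 37 C, 5% CO2. Add test compounds (15 concentrations), then the auranofin–topoisomerase-agent combination. Incubate 48hr, add CellTiter-Glo, wait 30min, read luminescence.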

Test [4] in a line: qHTS assay to identify small molecule inhibitors of chordoma cells - UCH-2 (AID 1259356). To be noted: UCH-2 chordoma viability, CellTiter-Glo ATP luminescence, 48 h; series mostly up to 46.1 µM.
The nature of test [5]: P-glycoprotein substrates identified in KB-8-5-11 adenocarcinoma cell line, qHTS therapeutic library screen (AID 1346987). Also: nearly all actives have a fitted effect of over 65% in size. Also: potency is read from the fitted curve at half-maximal effect. As to conditions: KB-8-5-11 (P-gp overexpressing) viability, CellTiter-Glo, 72 h; series mostly up to 44.5 µM. An outline of the steps: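 Steps: plate 500 KB-8-5-11 cells/well in DMEM + 10% FCS (colchicine removed); pin compounds in dose-response; incubate 72 h, 37 degree C, 5% CO2; add CellTiter-Glo, 5 min; read luminescence.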

In test [6] the target is Atrial natriuretic peptide receptor 1 (Homo sapiens) (UniProt P16066). As to the kind of experiment: Natriuretic polypeptide receptor (hNpr1) antagonism - Pilot screen (AID 1347049; calls by dose curve;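 also: agonist-evoked cGMP luminescence read 20 min after hNppA addition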). To be noted: hNpr1 cells, antagonist mode cGMP read-out; series mostly up to 57.5 µM. The method, boiled down: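 Readout is cGMP-driven firefly luciferase luminescence in HEK293 cells carrying hNpr1 and a PDE5-domain GloSensor, read before and 20 min after 0.1 nM hNppA stimulation. Cells had 2% substrate reagent for 2 h and test compound for 30 min.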
Chain of Atrial natriuretic peptide receptor 1 (Homo sapiens) (P16066 whole entry, looked up): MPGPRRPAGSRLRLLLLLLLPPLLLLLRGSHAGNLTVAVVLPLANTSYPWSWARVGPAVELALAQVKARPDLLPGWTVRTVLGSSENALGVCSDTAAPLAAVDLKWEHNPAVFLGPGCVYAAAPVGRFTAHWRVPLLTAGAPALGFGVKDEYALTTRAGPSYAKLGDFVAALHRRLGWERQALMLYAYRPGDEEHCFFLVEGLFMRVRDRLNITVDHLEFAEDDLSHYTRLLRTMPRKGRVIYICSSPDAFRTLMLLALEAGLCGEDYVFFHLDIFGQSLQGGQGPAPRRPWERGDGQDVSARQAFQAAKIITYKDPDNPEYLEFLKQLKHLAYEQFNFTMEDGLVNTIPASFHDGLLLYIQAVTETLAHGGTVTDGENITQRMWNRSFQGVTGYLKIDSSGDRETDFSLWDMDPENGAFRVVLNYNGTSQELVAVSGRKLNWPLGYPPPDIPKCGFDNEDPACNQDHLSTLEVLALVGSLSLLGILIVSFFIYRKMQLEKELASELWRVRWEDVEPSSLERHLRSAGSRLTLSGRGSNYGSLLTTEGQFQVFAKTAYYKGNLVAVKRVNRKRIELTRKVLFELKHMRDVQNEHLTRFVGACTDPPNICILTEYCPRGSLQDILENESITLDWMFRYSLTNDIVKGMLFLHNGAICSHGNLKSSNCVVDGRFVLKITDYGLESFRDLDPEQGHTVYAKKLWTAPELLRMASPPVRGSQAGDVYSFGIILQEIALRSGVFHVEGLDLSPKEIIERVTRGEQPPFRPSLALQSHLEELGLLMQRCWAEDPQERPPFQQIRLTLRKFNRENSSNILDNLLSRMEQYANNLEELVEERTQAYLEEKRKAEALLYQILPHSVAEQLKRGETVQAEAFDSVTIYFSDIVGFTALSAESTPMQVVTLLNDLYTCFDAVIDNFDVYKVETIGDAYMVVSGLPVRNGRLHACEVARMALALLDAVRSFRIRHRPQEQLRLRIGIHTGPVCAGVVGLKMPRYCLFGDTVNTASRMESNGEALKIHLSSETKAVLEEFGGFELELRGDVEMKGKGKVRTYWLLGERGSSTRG

For test [7], the target named is Atrial natriuretic peptide receptor 2 (Homo sapiens) (UniProt P20594). As to the kind of experiment: Natriuretic polypeptide receptor (hNpr2) antagonism - Pilot subtype selectivity assay (AID 1347050; calls by dose curve). To be noted: NPR2-expressing cells, cGMP antagonist-mode read-out; series mostly up to 38.3 µM. The method, boiled down:
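Pilot selectivity screen against hNpr2: HEK293 cGMP-sensor cells are treated with LOPAC1280 compounds, then with hNppC peptide at 1 nM final. The cGMP-driven luminescence change over 20 min at room temperature is the read-out.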

Test [8] can be described thus: NS1 protein of Zika virus - qHTS assay to identify small molecule inhibitors in human HEK 293 cells (AID 1347053). Also: nearly all actives have a fitted effect of over 55% in size. As to conditions: HEK293 ZIKV MR766 infection, NS1 TR-FRET, 24 h; series mostly up to 46.1 µM. The method, boiled down: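 Inhibition of NS1 expression was scored in HEK 293 cells given compound 1 h ahead of MR766 virus (MOI = 0.5). Following 24 h at 37 C, two anti-NS1 antibodies generated a TR-FRET signal, scaled between uninfected and infected controls.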

Test [9] addresses T1, Tyrosine-protein phosphatase non-receptor type substrate 1 (Homo sapiens) + Leukocyte surface antigen CD47 (Homo sapiens) (UniProt P78324+Q08722). As to the kind of experiment: CD47-SIRPalpha protein protein interaction - LANCE assay qHTS validation (AID 1347057; active = well fitted curve in the direction sought with a large enough effect in the signal ratio, with a control signal flat, not every such curve was filed as active; the % refers to the signal ratio). As to conditions: Recombinant CD47-His / biotin-SIRPalpha, TR-FRET ratio; series mostly up to 38.3 µM. The method, boiled down: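 First, His-tagged CD47 and Eu-labelled anti-His antibody met the compound for 30 min; next, site-specifically biotinylated SIRPalpha was added for 30 min; finally streptavidin-APC was added before reading the TR-FRET ratio.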
In general terms: TR-FRET usually uses a lanthanide donor and a delayed reading to cut background.

Test [10] has as its target T1, Tyrosine-protein phosphatase non-receptor type substrate 1 (Homo sapiens) + Leukocyte surface antigen CD47 (Homo sapiens). Description: CD47-SIRPalpha protein protein interaction - HTRF assay qHTS validation (AID 1347058; active = well fitted curve in the direction sought with a large enough effect in the signal ratio, not every such curve was filed as active; the % refers to the signal ratio). To be noted: TR-FRET HTRF CD47-His / biotin-SIRPalpha binding, ratio 665/615; series mostly up to 38.3 µM. The method, boiled down: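 TR-FRET read (Ch1/Ch2 ratio) of soluble extracellular CD47 and Avi-biotinylated SIRPalpha domains in PBS pH 7.4 with 0.05% IGEPAL; 7-point compound titration. Sequential 30 min room-temperature steps; non-biotinylated SIRPalpha as control inhibitor.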

Test [11] has the same target. As to the kind of experiment: CD47-SIRPalpha protein protein interaction - Alpha assay qHTS validation (AID 1347059).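 Also: bead proximity luminescence from CD47 binding SIRPalpha after compound preincubation with SIRPalpha.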 To be noted: AlphaScreen CD47-His/biotin-SIRPalpha binding, LOPAC; series mostly up to 38.3 µM. The method, boiled down: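 Binding is measured by AlphaScreen proximity: Ni-NTA acceptor beads capture His-CD47, streptavidin donor beads capture biotin-SIRPalpha. Each of three additions (SIRPalpha with compound, CD47, beads) incubates 30 min at room temperature protected from light.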

Test [12] addresses Parathyroid hormone/parathyroid hormone-related peptide receptor (Homo sapiens) (UniProt Q03431). As to the kind of experiment: qHTS for PTHR1 Agonists: Optimization Screen against the NCGC LOPAC library (AID 1347079).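 Also: GloSensor cAMP luminescence in HEK-293 GP2 cells expressing human PTHR1 with IBMX.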 To be noted: HEK293 GP2 PTHR1 GloSensor cAMP luminescence, 1 h; series mostly up to 57.1 µM. The method, boiled down:
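Agonist readout: GloSensor cAMP luminescence, read after 15 min at room temperature. HEK-293-derived GP2 line carries PTHR1; compounds tested as a titration for 1 hr at 37C in presence of IBMX. M-PTH (1-15) served as control.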

A short description of test [13]: qHTS of pediatric cancer cell lines to identify multiple opportunities for drug repurposing: Primary screen for TC32 cells (AID 1347089). Also: nearly all actives have a fitted effect of over 60% in size. Also: potency is read from the fitted curve at half-maximal effect. To be noted: TC32 Ewing sarcoma viability, CellTiter-Glo luminescence, 48 h; series mostly up to 45.8 µM. An outline of the steps:
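TC32 cells, 500-1,000/well in growth medium, compound-treated 48 h at 37 °C; viability from CellTiter-Glo luminescence. Primary screen: MIPE 11-point (0.78 nM–46 µM final), NPC 8-point (0.59 nM–46 µM final); confirmatory at 11-point dilutions.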

Inconclusive results are not listed. The source made the active and inactive calls. Unless noted, calls follow the shape of the dose curve; as a rule, active = well fitted curve in the direction sought with a large enough effect; inconclusive = small, poorly fitted or top-dose-only effect, or another doubt; inactive = no such curve, though single readings can be large; an effect the other way counts as inactive or inconclusive.

Chain of Atrial natriuretic peptide receptor 2 (Homo sapiens) (P20594 whole entry, looked up): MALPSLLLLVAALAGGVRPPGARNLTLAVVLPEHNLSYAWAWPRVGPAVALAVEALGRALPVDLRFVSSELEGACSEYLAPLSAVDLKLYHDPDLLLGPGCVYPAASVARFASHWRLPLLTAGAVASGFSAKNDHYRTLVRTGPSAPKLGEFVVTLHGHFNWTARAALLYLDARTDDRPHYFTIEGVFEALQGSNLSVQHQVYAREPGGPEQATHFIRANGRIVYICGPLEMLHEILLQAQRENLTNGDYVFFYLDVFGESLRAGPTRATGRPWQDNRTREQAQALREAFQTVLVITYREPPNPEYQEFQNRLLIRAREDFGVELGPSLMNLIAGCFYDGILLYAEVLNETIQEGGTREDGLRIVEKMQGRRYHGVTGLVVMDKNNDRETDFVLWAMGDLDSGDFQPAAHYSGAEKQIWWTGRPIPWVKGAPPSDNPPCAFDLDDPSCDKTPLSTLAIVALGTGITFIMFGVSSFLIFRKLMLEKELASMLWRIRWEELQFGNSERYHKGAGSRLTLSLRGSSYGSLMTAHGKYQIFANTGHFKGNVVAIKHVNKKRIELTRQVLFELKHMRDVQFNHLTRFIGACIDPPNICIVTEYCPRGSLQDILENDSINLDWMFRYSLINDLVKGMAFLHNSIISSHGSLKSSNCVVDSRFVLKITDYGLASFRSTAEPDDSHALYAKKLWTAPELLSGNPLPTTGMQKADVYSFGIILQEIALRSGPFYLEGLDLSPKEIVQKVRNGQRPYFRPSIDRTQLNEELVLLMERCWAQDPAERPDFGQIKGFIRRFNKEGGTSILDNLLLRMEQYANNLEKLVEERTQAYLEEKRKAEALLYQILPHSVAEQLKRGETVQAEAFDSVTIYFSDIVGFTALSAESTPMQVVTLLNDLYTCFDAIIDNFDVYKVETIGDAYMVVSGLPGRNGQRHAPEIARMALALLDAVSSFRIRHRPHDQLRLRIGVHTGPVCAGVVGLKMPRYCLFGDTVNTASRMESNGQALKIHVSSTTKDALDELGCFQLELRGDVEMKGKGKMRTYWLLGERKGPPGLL
T1 sequence (P78324 whole entry, looked up): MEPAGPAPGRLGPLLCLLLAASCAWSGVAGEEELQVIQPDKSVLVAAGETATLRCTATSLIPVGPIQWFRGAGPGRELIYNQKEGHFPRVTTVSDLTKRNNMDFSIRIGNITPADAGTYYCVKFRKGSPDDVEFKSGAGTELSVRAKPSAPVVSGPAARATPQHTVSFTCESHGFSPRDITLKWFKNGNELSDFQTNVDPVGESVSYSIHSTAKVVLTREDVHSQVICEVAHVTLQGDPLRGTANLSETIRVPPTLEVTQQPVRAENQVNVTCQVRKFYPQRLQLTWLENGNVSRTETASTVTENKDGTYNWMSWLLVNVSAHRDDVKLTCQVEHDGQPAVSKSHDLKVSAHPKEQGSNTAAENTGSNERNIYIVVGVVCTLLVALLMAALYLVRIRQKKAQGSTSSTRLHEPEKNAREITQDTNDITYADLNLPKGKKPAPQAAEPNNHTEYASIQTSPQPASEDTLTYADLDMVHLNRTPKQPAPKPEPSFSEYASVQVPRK
T1 sequence (Q08722 whole entry, looked up): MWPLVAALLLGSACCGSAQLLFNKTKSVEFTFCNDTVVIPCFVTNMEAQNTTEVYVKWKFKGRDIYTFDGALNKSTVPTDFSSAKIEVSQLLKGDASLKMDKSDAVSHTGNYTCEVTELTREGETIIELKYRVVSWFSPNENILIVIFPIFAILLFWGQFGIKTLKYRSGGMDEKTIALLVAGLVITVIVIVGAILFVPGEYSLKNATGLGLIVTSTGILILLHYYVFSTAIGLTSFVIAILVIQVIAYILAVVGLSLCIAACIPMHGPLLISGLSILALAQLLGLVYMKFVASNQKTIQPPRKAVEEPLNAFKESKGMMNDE
Chain of Parathyroid hormone/parathyroid hormone-related peptide receptor (Homo sapiens) (Q03431 whole entry, looked up): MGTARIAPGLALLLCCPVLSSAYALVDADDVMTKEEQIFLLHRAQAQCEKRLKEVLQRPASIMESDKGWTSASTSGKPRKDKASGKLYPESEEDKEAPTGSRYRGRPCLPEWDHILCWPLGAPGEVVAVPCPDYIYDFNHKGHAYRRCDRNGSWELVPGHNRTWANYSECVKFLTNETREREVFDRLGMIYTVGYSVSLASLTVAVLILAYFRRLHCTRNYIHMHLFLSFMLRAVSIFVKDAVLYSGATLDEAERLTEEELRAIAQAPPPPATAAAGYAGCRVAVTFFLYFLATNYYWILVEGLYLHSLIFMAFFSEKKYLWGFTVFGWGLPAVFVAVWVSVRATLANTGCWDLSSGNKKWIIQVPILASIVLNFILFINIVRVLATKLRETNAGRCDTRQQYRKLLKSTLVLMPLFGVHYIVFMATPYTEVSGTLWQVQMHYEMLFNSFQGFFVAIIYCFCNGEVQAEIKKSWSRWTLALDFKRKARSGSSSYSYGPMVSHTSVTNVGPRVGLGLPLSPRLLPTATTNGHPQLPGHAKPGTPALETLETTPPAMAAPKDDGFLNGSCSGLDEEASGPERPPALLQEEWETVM

With `O=C1CCC(c2ccc(-n3ccnc3)cc2)=NN1`, the outcome in test [1], in test [2], in test [6], in test [7], in test [9] and in test [10] was inactive. Moreover, the compound was classed as inactive in test [12]. The Potency entry in test [3], in test [4], in test [8] and in test [11] was “inactive” throughout. Besides, in [5], the Potency is 1.46 µM (active).
`COc1cc(-c2ccc(=O)[nH]n2)ccc1OC(F)F`: the outcome in test [1] and in test [2] was inactive. In addition, the Potency result in [3], in test [4], in [8] and in test [13] was “inactive” throughout. For the same compound, the Potency in [5] was 0.116 µM (active).
Regarding `O=C(N/N=C/c1ccccc1O)c1ccncc1`, the compound was classed as inactive in test [1] and in test [2]. Further, the Potency result in test [3], in [4] and in test [5] was “inactive” each time. In addition, the Potency in [13] is 23.6 µM (active).
Turning to `CC(C)COC(=O)OCN1C(=O)CN(CCN2CC(=O)N(COC(=O)OCC(C)C)C(=O)C2)CC1=O`, the compound was classed as inactive in test [1], in [2], in [6], in test [7], in [9] and in test [10]. Also, the call in test [12] was inactive. In addition, the Potency result in [3], in test [4], in test [5], in test [8] and in test [11] was “inactive” throughout.
In the case of `C[C@@H](CN(C)C)CN1c2ccccc2Sc2ccccc21`, the outcome in [1] and in test [2] was inactive. Also, the Potency entry in test [3], in [4], in test [8] and in test [13] was “inactive” each time.
Turning to `CC1=C(C(=O)OC(C)C)C(c2cccc([N+](=O)[O-])c2)C(C(=O)OC2CN(C(c3ccccc3)c3ccccc3)C2)=C(N)N1` (stereo not drawn), the call in test [1] and in [2] was inactive. The Potency result in [3] and in test [4] was “inactive” each time.
In the case of `Cc1c(C(N)=O)cc([N+](=O)[O-])cc1[N+](=O)[O-]`, the call in test [1] and in test [2] was inactive. The Potency result in test [3], in test [4], in test [5], in [8] and in test [13] was “inactive” in each case.
`CCCSS/C(CCO)=C(\C)N(C=O)Cc1cnc(C)nc1N`: the result in [1] and in test [2] was inactive. The Potency result in test [3], in test [4], in test [5] and in test [8] was “inactive” each time.
Consider `N[C@H](CO)C(=O)O`, for which the compound was classed as inactive in test [1], in [2], in [6], in test [7], in [9] and in test [10]. The outcome in test [12] was inactive. For the same compound, the Potency result in test [3], in test [4], in test [5], in test [8] and in test [11] was “inactive” throughout.
`C/C=C/c1ccc(OC)cc1`: the outcome in test [1] and in test [2] was inactive. The Potency entry in test [3], in test [4], in test [5], in test [8] and in [13] was “inactive” each time.
As to `O=c1c(-c2ccccc2)c1-c1ccccc1`, the call in [1] was inactive.
In the case of `CCOC(=O)n1ccn(C)c1=S`, the call in test [1] and in test [2] was inactive. Also, the Potency result in test [3], in test [4], in test [8] and in test [13] was “inactive” in each case.
For the compound `CCCCC1=NC2(CCCC2)C(=O)N1Cc1ccc(-c2ccccc2-c2nn[nH]n2)cc1`, the outcome in [1] and in test [2] was inactive. The Potency entry in test [3], in test [4], in [8] and in test [13] was “inactive” in each case.
Turning to `CC(=O)Oc1ccc2c(c1)CC[C@@H]1[C@@H]2CC[C@]2(C)[C@@H](O)CC[C@@H]12`, the compound was classed as inactive in [1] and in test [2]. Also, the Potency result in test [3], in test [8] and in [13] was “inactive” throughout. In addition, the Potency in test [5] was 5.17 µM (active).
As to `N[C@@H](CCC(=O)N[C@@H](CS)C(=O)NCC(=O)O)C(=O)O`, the outcome in [1] and in [2] was inactive. For the same compound, the Potency result in test [3], in test [4], in test [8] and in test [13] was “inactive” throughout.
Turning to `Cc1ccnc(NS(=O)(=O)c2ccc(N)cc2)n1`, the result in test [1] and in [2] was inactive. For the same compound, the Potency result in test [3], in test [4], in [8] and in [13] was “inactive” throughout.
For the compound `Cc1cccn2c(=O)c(-c3nnn[nH]3)cnc12`, the compound was classed as inactive in test [1] and in [2]. Besides, the Potency entry in [3], in test [4], in test [8] and in test [13] was “inactive” each time.
With `COc1cccc(OC)c1C(=O)N[C@@H]1C(=O)N2[C@@H]1SC(C)(C)[C@@H]2C(=O)O`, the outcome in [1] and in test [2] was inactive. The Potency entry in test [3], in test [4], in [8] and in test [13] was “inactive” each time.
For `Cc1c(F)c(N2CCNC(C)C2)cc2c1c(=O)c(C(=O)O)cn2C1CC1` (stereo not drawn), the call in [1] and in test [2] was inactive. Besides, the Potency entry in test [3], in [4], in [8] and in [13] was “inactive” throughout.
With `O=C(OCCOCCO)c1ccccc1Nc1cccc(C(F)(F)F)c1`, the compound was classed as inactive in test [1] and in [2]. Also, the Potency entry in [3], in [5], in test [8] and in test [13] was “inactive” each time.
For the compound `C#C[C@]1(O)CC[C@H]2[C@@H]3CCc4cc(OC5CCCC5)ccc4[C@H]3CC[C@@]21C`, the compound was classed as inactive in test [1] and in [2]. The Potency entry in [3], in [4], in test [8] and in test [13] was “inactive” each time.
`NC(=O)c1cc[n+](CC2=C(C(=O)[O-])N3C(=O)[C@@H](NC(=O)Cc4cccs4)[C@H]3SC2)cc1`: the compound was called inactive in [1] and in test [2]. Moreover, the Potency entry in [3], in test [4], in test [8] and in test [13] was “inactive” throughout.
With `Cc1cccc(C)c1NC(=O)CN1CCN(CCCC(c2ccc(F)cc2)c2ccc(F)cc2)CC1`, the compound was classed as inactive in [1] and in test [2]. Also, the Potency entry in test [3], in [4], in [8] and in test [13] was “inactive” in each case.
With `CC[C@@H](CO)NCCN[C@@H](CC)CO`, the result in test [1] and in [2] was inactive. The Potency entry in [3], in test [4], in test [8] and in [13] was “inactive” throughout.
Regarding `COc1ccc(CCN2CCC(Nc3nc4ccccc4n3Cc3ccc(F)cc3)CC2)cc1`, the compound was called inactive in [1] and in test [2]. For the same compound, the Potency in test [3] was 31.6 µM (active); in test [5], 20.6 µM (active).
Take `CCCC(=O)Nc1ccc(OCC(O)CNC(C)C)c(C(C)=O)c1` (stereo not drawn): the compound was called inactive in [1] and in [2]. In addition, the Potency result in [3], in test [4], in [8] and in [13] was “inactive” throughout.
